From PubChem BioAssay
SARS 3CLpro inh = SARS-CoV 3CLpro protease inhibition | P0C6X7 | recombinant SARS-CoV 3CLpro, quenched FRET peptide cleavage | actives 0.14% (n = 290,000) | AID 1706 | inhibition, % at 6 µM; in the data active = inhibition above about 12%
CCHF vOTU inh = blocks the CCHF virus ovarian tumor domain protease. CCHFV vOTU protease, Pep-AMC fluorescence. inhibition, % at 11.5 µM. actives 0.55% (n = 370,000); in the data active = inhibition above about 30%
PrPC TRFRET = cell surface PrPC inhibition, primary TR-FRET screen; P04156; TR-FRET read-out; inhibition, % at 13.8 µM; actives 0.43% (n = 370,000); AID 720596; in the data active = inhibition above about 24%
PrP UTR inh = suppresses PrP 5' UTR mRNA reporter expression | inhibition, % (no concentration beside the values) | cell-based PrP 5' UTR mRNA reporter, plate reader | actives 0.35% (n = 340,000) | AID 488862; in the data active = inhibition above about 52%
PrPC TRFRET cf = cell surface PrPC inhibition, TR-FRET confirmation; shares compounds with PrPC TRFRET; cell surface PrPC level; inhibition, % at 13.8 µM; actives 65% (n = 1,500); AID 743200; in the data active = inhibition above about 25%
LD9 tox = counter-screen for PrPc inhibitors: cytotoxicity in LD9 cells | actives 29% (n = 1,500) | inhibition, % at 13.8 µM | luminescence viability | shares compounds with PrPC TRFRET; in the data active = inhibition above about 9.5%
Of the large screens only hits and unclear results are named; the others gave an inactive call (follow-up assays come after a bar, where shown). Compounds with a hit are over-represented: about 1.3% of the library has one in this group of screens.

CCCCOCCCNc1ncnc2c1[nH]c1ccccc12	PrPC TRFRET 31 | PrPC TRFRET cf 24 | LD9 tox 17
CCOC(=O)c1ccc(S(=O)(=O)N2CCC(C(=O)NCc3ccccc3OC)CC2)cc1	none (no result: SARS 3CLpro inh)
CCN(CC)S(=O)(=O)c1cc(C(=O)Nc2ccncc2)ccc1Cl	PrPC TRFRET 26 | PrPC TRFRET cf inactive | LD9 tox 17
COc1ccc(NC(=O)c2cc(S(=O)(=O)N(C)C)ccc2N2CCCC2)cc1Cl	PrPC TRFRET 24 | PrPC TRFRET cf inactive | LD9 tox inactive
O=C(COC(=O)/C=C/c1ccc(Cl)cc1Cl)Nc1cccc(S(=O)(=O)NC2=NCCC2)c1	none (no result: SARS 3CLpro inh, PrP UTR inh)
CCOC(=O)C(C)Sc1nc(-c2cccs2)ccc1C#N (stereo unspecified)	PrPC TRFRET 28 | PrPC TRFRET cf 43 | LD9 tox inactive
O=C(O)CN1C(=O)/C(=C\c2cc(Br)ccc2OCc2ccccc2Cl)SC1=S	none
CC(C)CC(=O)N1CCN(Cc2ccc3c(c2)OCO3)CC1	none
O=C(/C=C/c1ccc([N+](=O)[O-])cc1)/C=C/c1ccco1	none
C(=N\Nc1nc2ccccc2[nH]1)/c1ccc2c(c1)OCCO2	none
Cc1cnn(C(=O)c2cc(-c3ccccc3)nc3ccccc23)c1	none
CC#CCOC(=O)c1c(C)nc2sc3c(c2c1N)CCC(O)C3 (stereo unspecified)	PrPC TRFRET 42 (no result: SARS 3CLpro inh) | PrPC TRFRET cf 27 | LD9 tox 12
C=CC(=O)N1C/C(=C/c2ccc(F)cc2)C(=O)/C(=C\c2ccc(F)cc2)C1	PrPC TRFRET 41 (no result: SARS 3CLpro inh) | PrPC TRFRET cf inactive | LD9 tox 75
Cc1nc2ccccc2nc1SCC(=O)N1CCC(C)CC1	PrPC TRFRET 55 | PrPC TRFRET cf 50 | LD9 tox inactive
O=C1C=C(Nc2ccc(O)cc2)C(=O)c2ccccc21	none
CC(=O)c1sc(NC(=O)CCOc2ccccc2)nc1C	PrPC TRFRET 35 | PrPC TRFRET cf 41 | LD9 tox inactive
O=C1C(Nc2ccc(O)cc2)=C/C(=N/S(=O)(=O)c2cccs2)c2ccccc21	CCHF vOTU inh 108, PrPC TRFRET 46 | PrPC TRFRET cf 59 | LD9 tox 99
CCc1ccc(C(=O)NNc2ccc(Cl)cc2)cc1	PrPC TRFRET 31 | PrPC TRFRET cf 43 | LD9 tox inactive
CCCN1CNC(=S)N(Cc2ccccc2)C1	none
CCOc1ccccc1C(=O)Nc1ccc2nc(C)[nH]c(=O)c2c1	PrPC TRFRET 26 (no result: SARS 3CLpro inh, PrP UTR inh) | PrPC TRFRET cf inactive | LD9 tox inactive
CCCCc1c(C)nc2ccc(Br)cc2c1SCCC#N	none (no result: CCHF vOTU inh, PrPC TRFRET, PrP UTR inh)
COc1ccc(-c2cnnn2-c2ccc(NC(=O)c3ccc(S(=O)(=O)N4CCCCC4)cc3)cc2)cc1OC	PrPC TRFRET 32 | PrPC TRFRET cf inactive | LD9 tox inactive
CC(C)c1nc(SCC(=O)Nc2ccc(N3CCOCC3)cc2)c2ccccc2n1	PrPC TRFRET 33 | PrPC TRFRET cf 52 | LD9 tox inactive
Cc1ccc(NC(=O)CSc2ncnc3ccccc23)cc1S(=O)(=O)N1CCOCC1	PrPC TRFRET 61 | PrPC TRFRET cf 55 | LD9 tox inactive
Cc1sc2ncnc(SCC(=O)Nc3cccc(S(N)(=O)=O)c3)c2c1C	PrPC TRFRET 28 (no result: SARS 3CLpro inh) | PrPC TRFRET cf 44 | LD9 tox inactive
COc1ccc(S(=O)(=O)N(C)CC(=O)NCc2ccccn2)cc1	none
Cc1ccc(Nc2nc(NCc3ccco3)c3ccccc3n2)cc1	PrPC TRFRET 35 | PrPC TRFRET cf 43 | LD9 tox 24
O=C(O)c1ccccc1C(=O)c1cccc2c(Br)cccc12	PrPC TRFRET 60 (no result: SARS 3CLpro inh) | PrPC TRFRET cf 91 | LD9 tox inactive
COc1cccc(S(=O)(=O)c2nc(C)c3c(n2)CCC3)c1	none
Cc1nc(SCC(=O)Nc2cc(C(N)=O)cc(C(N)=O)c2)c2c(C)c(C)sc2n1	PrPC TRFRET 85 | PrPC TRFRET cf 94 | LD9 tox inactive
COc1ccccc1/C=C/C(=O)NCC(=O)N/N=C/c1ccc(C(=O)O)cc1	none
Cc1nn(CC(=O)N2CCC(C)CC2)c(=O)c2cccn12	none
O=C(Nc1ccc2c(c1)OCO2)c1cc(C2CCCCN2S(=O)(=O)c2cccs2)on1 (stereo unspecified)	PrPC TRFRET 57 (no result: SARS 3CLpro inh, PrP UTR inh) | PrPC TRFRET cf 48 | LD9 tox inactive
COc1ccc(NC(=S)Nc2cccc3cnccc23)cc1	none
CCCCOc1nc2ccccc2nc1C(C#N)C(=O)NC1CCCCC1 (stereo unspecified)	none
